From PubChem BioAssay
A selection: hits, their analogues and other compounds. The true share with any hit is near 19%.
MCF10A rereplic – induces DNA re-replication in MCF 10a normal breast cells | MCF 10A DNA re-replication, Hoechst nuclear intensity, 48 h | Potency, µM (titrated, usually from 46.1 µM), without a hit: at the top dose activity, positive = re-replication, actives largely listed as activators | actives 2.9% (n = 350,000) | AID 624296; also: potency is read from the fitted curve at half-maximal effect; % of control where 0% means no effect; nearly all actives have a fitted effect of over 50% in size
BCR signal inh – blocks chronic active B-cell receptor signaling; Potency, µM (doses to about 46.1 µM), inactives show top-dose activity change, negative = inhibition, most hits filed as inhibitors; ABC-DLBCL IkBa-CBG/CBR reporter, luminescence ratio, 4 h; actives 0.05% (n = 340,000); AID 493014; active = well fitted inhibition curve with a large enough effect in the signal ratio, with a control signal flat, not every such curve was filed as active; inconclusive = small, poorly fitted or top-dose-only effect, or effect the other way, or a change in a side signal; the % refers to the signal ratio;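 also: potency is read from the fitted curve at half-maximal effect; plate controls were basal doxycycline-induced cells for no effect and cells given 10 µM MG132 for full effect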
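Concentration-response series (up to 46 uM) were applied to TMD8 dual-reporter cells for 4 h at 37C with doxycycline. Green/red ratio, after filter-overlap correction, defined %Activity; red signal alone was normalised to basal cells and zero luminescence.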
DT40 TDP1 CPT – growth inhibition of DT40 Tdp1-/-;hTDP1 cells with camptothecin (screen for TDP1 inhibitors); actives 12% (n = 420,000); Potency, µM (titrated, usually from 46.2 µM), for the others: top-dose activity change, negative = growth inhibition, actives largely listed as inhibitors; AID 686979; chicken DT40 Tdp1-/-;hTDP1 cells + 20 nM CPT, ATP luminescence, 48 h; also: potency is read from the fitted curve at half-maximal effect; % is scaled to controls: 0 for no effect and ±100 for the full control effect; nearly all actives have a fitted effect of over 55% in size
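Chicken DT40 Tdp1-/- cells complemented with human TDP1, 400 cells/well, exposed to compounds plus 20 nM camptothecin for at least 48 h at 37 C; viability read as ATP content by CellTiter-Glo luminescence.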
SW480 rereplic – DNA re-replication induction in SW480 cells. SW480 DNA re-replication, Hoechst DNA content imaging, 48 h. Potency, µM (doses to about 46.1 µM), without a hit: at the top dose re-replication activation, usual class: activators. actives 1.8% (n = 340,000). AID 624297; also: potency is read from the fitted curve at half-maximal effect; % of control where 0% means no effect; nearly all actives have a fitted effect of over 55% in size
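Cells (250 per well) received 23 nL compound or DMSO by pin tool and were kept 48 hr at 37 C, 5% CO2. Nuclei were then stained with Hoechst for 40 min and scanned for DNA content.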
IL1B secr inh – inflammasome signaling inhibition, IL-1 beta readout; AID 743279; activity change, % at 57.5 µM; actives 4.7% (n = 360,000); THP-1 LPS/ATP IL-1B secretion, AlphaLISA, 16 h; hits give low values; in the data active = activity change below about -50%; inconclusive = mostly about -30% to -49%; also: % is scaled to controls: 0 for no effect and ±100 for the full control effect
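Secreted IL-1B measured by AlphaLISA bead assay after 16 h compound exposure of THP-1 cells; compounds (final up to 57.5 uM) added 1 h before LPS (250 ng/mL) and ATP (1.25 mM) stimulation; lower signal means less secretion.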
DT40 TDP1 no CPT – qHTS for Inhibitors of human tyrosyl-DNA phosphodiesterase 1 (TDP1): qHTS in cells in absence of CPT | DT40 Tdp1-/- hTDP1 cells, no CPT, ATP luminescence, 48 h | Potency, µM (doses to about 46.2 µM), inactives show at the top dose activity change, negative = growth inhibition, usual class: inhibitors | actives 15% (n = 420,000) | AID 686978, 2013; also: potency is read from the fitted curve at half-maximal effect; % is scaled to controls: 0 for no effect and ±100 for the full control effect; nearly all actives have a fitted effect of over 55% in size
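Luminescent ATP content (CellTiter-Glo) served as the growth readout. Knockout chicken DT40 cells expressing human TDP1 were exposed to compounds without camptothecin for a minimum 48 hr at 37 °C.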
* = called active by the depositor; i = inactive; ? = inconclusive; nt = not tested or not shown; [ ] = another dose, or the depositor's remark. Unless noted, calls follow the shape of the dose curve; as a rule, active = well fitted curve in the direction sought with a large enough effect; inconclusive = small, poorly fitted or top-dose-only effect, or another doubt; inactive = no such curve, though single readings can be large; an effect the other way counts as inactive or inconclusive.

SMILES	MCF10A rereplic	BCR signal inh	DT40 TDP1 CPT	SW480 rereplic	IL1B secr inh	DT40 TDP1 no CPT
COc1ccc(C(=O)NC(C)C2CC3CCC2C3)cc1 (configuration not stated)	6%	?	?	-7%	15	?
Oc1ccc(C[C@H]2CN([C@@H](Cc3ccc(O)cc3)CN3CCC[C@@H]3CN3C(=S)NC[C@@H]3Cc3ccccc3)C(=S)N2CCc2ccccc2)cc1	nt	nt	9.2µM*	nt	?	10µM*
O=C(c1ccccc1)N1CCC(CC2CC(c3cccc(Br)c3)=NO2)(C(=O)NCC2CCCCC2)CC1 (configuration not stated)	?	14%	?	-7%	-24	?
CCOC(=O)C1(CC2CC2)CCN(Cc2cnc(-c3ccccc3C)nc2)CC1	11%	29%	15µM*	28%	0	18µM*
O=C(/C=C/c1ccccc1)NC(=S)NNC(=O)Cc1cccs1	?	4%	?	?	39	18µM*
O=C(NCc1ccc(F)cc1)c1ccc2c(c1)N(Cc1ccc(F)cc1Cl)C(=O)CS2	nt	nt	5%	nt	nt	-24%
COc1ccc(N=Nc2cc(C)ccc2O)cc1	-2%	?	-23%	-1%	-8	1%
COCOc1cc(O)c(C(=O)/C=C/c2ccccc2)c(OCOC)c1	?	nt	15µM*	?	-103*	18µM*
O=C(Cn1nnc(-c2cccc(C(F)(F)F)c2)n1)NCc1ccc(F)cc1	nt	nt	-24%	nt	nt	-28%
COc1ccc(N2CCN(C(=O)c3ccncc3)CC2)cc1	-18%	-8%	-24%	2%	5	-20%
COC(=O)c1cc(=O)n(CCc2ccccc2)c(=Nc2ccc(F)cc2)s1	?	6%	?	5%	1	?
CSc1ccccc1NC(=O)CN(C)C(=O)C1CC(=O)N(C(C)c2ccccc2)C1 (configuration not stated)	1%	-3%	-5%	2%	0	-15%
CC(C)(C)N/C=C(\C#N)S(=O)(=O)c1ccc(Br)cc1	0%	11%	-5%	-18%	-17	-4%
O=C(NCc1cccs1)C1CCN(c2nc3ccccc3o2)CC1	-1%	1%	?	-3%	15	-25%
Cc1ccc(C)c(SCC(=O)NCC(c2ccco2)N2CCCCC2)c1 (configuration not stated)	19%	17%	?	-2%	-7	21µM*
CCOC(=O)c1c(NC(=O)C2C3CCC(O3)C2C(=O)O)sc(C)c1-c1ccc(F)cc1 (configuration not stated)	5%	?	-19%	-3%	31	-1%
COc1ccc(C(C(=O)NC2CCCCC2)N(C(=O)c2cccs2)c2ccc3c(c2)OCO3)cc1 (configuration not stated)	?	-6%	?	4%	4	?
O=C(COc1ccc([N+](=O)[O-])cc1)Nc1ccc2[nH]c(=O)[nH]c2c1	1%	-4%	-11%	-9%	5	-5%
CCCCNC(=O)CCC(=O)Nc1ccc2nc(N3CCC(C)CC3)cc(C)c2c1	21µM*	5%	?	?	-6	?
COc1ccc(-n2ncc(C(C)NS(=O)(=O)c3ccc(C)s3)c2C)cc1 (configuration not stated)	8%	-2%	?	0%	i	-22%
COc1ccc(Nc2nc(N)nc(CN3CCOCC3)n2)cc1	-21%	-1%	-30%	-21%[9.22 µM]	-10	?
Cn1nc(-c2ccc(Cl)cc2)c2cc(C(=O)N3CCOCC3)sc21	16%	-17%	?	2%	9	21µM*
CCC(C(=O)Nc1ccccc1N1CCCC1)c1ccccc1 (configuration not stated)	-1%	5%	?	-1%	0	16µM*
FC(F)(F)COc1nc(N2CCOCC2)nc(N(c2ccccc2)c2ccccc2)n1	?	20%	?	?	-5	21µM*
C=C[C@H](CC(C)C)N(Cc1ccccc1)S(=O)(=O)N(Cc1ccc(OC)cc1)[C@H](C=C)CC(C)C	4%	-1%	?	-31%[9.22 µM]	13	13µM*
SMILES	MCF10A rereplic	BCR signal inh	DT40 TDP1 CPT	SW480 rereplic	IL1B secr inh	DT40 TDP1 no CPT
CCOC(=O)c1[nH]c2c(c1Cc1ccccc1)C(=O)CC(c1ccccc1)C2 (configuration not stated)	nt	nt	18µM*	nt	nt	21µM*
NC(=O)/C(N=Nc1ccccc1)=N/Nc1ccccc1	-42%	?	18µM*	-12%	17	?
CCc1cccc(C)c1NC(=O)C1CCN(S(=O)(=O)Cc2ccccc2)CC1	nt	nt	5%	nt	nt	1%
Cc1c(N)cc2c(c1N)C(C)(C)CC2(C)C	-1%	nt	-28%	-2%	50	-26%
COc1ccc(N2CCN(C(=O)c3cccnc3)CC2)c([N+](=O)[O-])c1	9%	1%	24%	3%	25	-9%
CCOC(=O)[C@@H]1[C@H]2COc3ccccc3[C@H]2N2C(=O)N(c3ccc(Br)cc3)C(=O)[C@]12C	0%	2%	?	-9%	-1	?
COCCNC(=O)C1(C)CCCN(C(=O)c2ccc(C(F)(F)F)cc2)C1 (configuration not stated)	nt	nt	0%	nt	13	?
CC1=C(C(=O)OC2CCCC2)C(c2ccccc2Cl)CC(=O)N1 (configuration not stated)	nt	nt	16µM*	nt	nt	13µM*
CCCCCCn1c(=O)n2n(c1=O)[C@@H]1CN(S(=O)(=O)c3ccc(C)cc3)C[C@]1(O)[C@@H](OC(=O)Nc1c(C)noc1C)C2	nt	nt	?	nt	-5	29µM*
CCCCNC(=O)C(CC)Sc1nc2ccccc2c(=O)n1Cc1ccco1 (configuration not stated)	nt	2%	?	nt	nt	?
Cc1ccc2nc(-c3ccccc3)cc(C(=O)NCC3CCCO3)c2c1 (configuration not stated)	24%	7%	-24%	13%	nt	?
COc1ccc(CN(C(=O)c2ccc3c(c2)OCCO3)C(C(=O)NC2CCCCC2)c2ccc3ncccc3c2)cc1 (configuration not stated)	13µM*	-13%	?	6%	13	18µM*
CCCc1nc2cc3c(cc2[nH]1)n(C)c(=O)n3C	-10%	-2%	9%	-10%	8	17%
C=CCN1[C@@H](C(C)C)COCCS1(=O)=O	nt	nt	-15%	nt	nt	18%
Cc1nn(Cc2ccc(F)cc2)c(C)c1NC(=O)c1cc(-c2ccc3c(c2)OCO3)on1	15%	-7%	?	-1%	7	13µM*
CCOC(=O)C1=CCN(S(=O)(=O)c2ccc(C)cc2)C1c1cccc(F)c1 (configuration not stated)	nt	nt	?	nt	-7	23µM*
